Test results from the supplement of paper PMC10849652.
About 8,800 targets were measured; listed, in parts, are those with a hit and a random draw of the rest. About 0.5% of all pairs of compound and target were hits.

What was measured:
Assay in all cases: log2 fold change, soluble protein after heating vs DMSO (PISA); higher = thermal stabilisation; K562 lysate, 10 uM; active = over 0.2 and 3.5 SD of the protein, either way, in both replicates (recomputed)
[1] = compound: CN1CC[C@H](c2c(O)cc(O)c3c(=O)cc(-c4ccccc4Cl)oc23)[C@H](O)C1 [alvocidib]
How it was run: (§1)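 The values are log-two fold changes in thermal stability compared with solvent controls and come from duplicates. They were obtained by TMTpro 16plex LC-MS/MS, with channel sums equalised, on the supernatant after 21,000xg for 90 min. That supernatant came from crude K562 extract at 1 mg/mL protein treated with 10 μM compound for 30 min, heated for 3 min across 48°C-58°C, pooled and brought to 0.5% NP-40 at 4°C.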

[2] = compound: CN1CCc2c(c3ccccc3n2Cc2ccc(C(=O)NO)cc2)C1 [Tubastatin A]
How it was run: as §1

[3] = compound: CNC(=O)C1=CC=CC=C1NC2=NC(=NC=C2Cl)NC3=C(C=C(C=C3)N4CCOCC4)OC
How it was run: as §1

[4] = compound: CNC(=O)c1ccc(Nc2ncc(C(F)(F)F)c(NCc3nccnc3N(C)S(C)(=O)=O)n2)cc1 [defactinib]
How it was run: as §1

[5] = compound: CNc1nc(-c2ccc3c(N)n[nH]c3c2)cc(N2C[C@@H](C(=O)NC3CCCCC3)CC[C@H]2C)n1
How it was run: as §1

[6] = compound: COC(=O)N[C@@H](C)CNc1nccc(-c2cn(C(C)C)nc2-c2cc(Cl)cc(NS(C)(=O)=O)c2F)n1 [encorafenib]
How it was run: as §1

[7] = compound: COC(=O)[C@H](CCSC)NC(=O)C1=C(C=C(C=C1)NC[C@H](CS)N)C2=CC=CC=C2
How it was run: as §1

[8] = compound: COc1cc(Nc2ncc3c(n2)-c2ccc(Cl)cc2C(c2c(F)cccc2OC)=NC3)ccc1C(=O)O [alisertib]
How it was run: as §1

[9] = compound: COc1cc2nc(-c3cc(F)ccc3O)nc(N[C@@H]3CNC[C@H]3C(C)(C)O)c2cc1OC
How it was run: as §1

[10] = compound: COc1cc2ncnc(Nc3ccc(F)c(Cl)c3)c2cc1OCCCN1CCOCC1 [gefitinib]
How it was run: as §1

[11] = compound: CS(=O)(=O)CCNCc1ccc(-c2ccc3ncnc(Nc4ccc(OCc5cccc(F)c5)c(Cl)c4)c3c2)o1 [lapatinib]
How it was run: as §1

[12] = compound: CS(=O)(=O)N1CCN(Cc2cc3nc(-c4cccc5[nH]ncc45)nc(N4CCOCC4)c3s2)CC1 [pictilisib]
How it was run: as §1

[13] = compound: C[C@@H](Oc1cc(-c2cnn(C3CCNCC3)c2)cnc1N)c1c(Cl)ccc(F)c1Cl [crizotinib]
How it was run: as §1

[14] = compound: C[C@H](C1=CC=C(C=C1)C(=O)NC2=C3C=CNC3=NC=C2)N
How it was run: as §1

[15] = compound: C[C@H](Nc1ncnc2nc[nH]c12)c1cc2cccc(Cl)c2c(=O)n1-c1ccccc1 [duvelisib]
How it was run: as §1

[16] = compound: Cc1cc(Nc2cc(CN3CCOCC3)c3nc(C)c(Cc4ccc(Cl)cc4F)n3n2)n[nH]1 [gandotinib]
How it was run: as §1

[17] = compound: Cc1cc(Nc2cc(N3CCN(C)CC3)nc(Sc3ccc(NC(=O)C4CC4)cc3)n2)n[nH]1 [tozasertib]
How it was run: as §1

[18] = compound: Cc1ccc(-n2nc(C(C)(C)C)cc2NC(=O)Nc2ccc(OCCN3CCOCC3)c3ccccc23)cc1 [doramapimod]
How it was run: as §1

[19] = compound: Cc1ccc(NC(=O)c2ccc(CN3CC[C@H](N(C)C)C3)c(C(F)(F)F)c2)cc1Nc1nccc(-c2cncnc2)n1 [bafetinib]
How it was run: as §1

[20] = compound: Cc1cccc(CC(=O)N2CCc3c2ccc(-c2cn(C)c4ncnc(N)c24)c3F)n1
How it was run: as §1

Measured: log2 fold change

FASTKD2 (UniProt Q9NYY8)
Sequence of UniProt Q9NYY8 (Q9NYY8 whole entry, looked up): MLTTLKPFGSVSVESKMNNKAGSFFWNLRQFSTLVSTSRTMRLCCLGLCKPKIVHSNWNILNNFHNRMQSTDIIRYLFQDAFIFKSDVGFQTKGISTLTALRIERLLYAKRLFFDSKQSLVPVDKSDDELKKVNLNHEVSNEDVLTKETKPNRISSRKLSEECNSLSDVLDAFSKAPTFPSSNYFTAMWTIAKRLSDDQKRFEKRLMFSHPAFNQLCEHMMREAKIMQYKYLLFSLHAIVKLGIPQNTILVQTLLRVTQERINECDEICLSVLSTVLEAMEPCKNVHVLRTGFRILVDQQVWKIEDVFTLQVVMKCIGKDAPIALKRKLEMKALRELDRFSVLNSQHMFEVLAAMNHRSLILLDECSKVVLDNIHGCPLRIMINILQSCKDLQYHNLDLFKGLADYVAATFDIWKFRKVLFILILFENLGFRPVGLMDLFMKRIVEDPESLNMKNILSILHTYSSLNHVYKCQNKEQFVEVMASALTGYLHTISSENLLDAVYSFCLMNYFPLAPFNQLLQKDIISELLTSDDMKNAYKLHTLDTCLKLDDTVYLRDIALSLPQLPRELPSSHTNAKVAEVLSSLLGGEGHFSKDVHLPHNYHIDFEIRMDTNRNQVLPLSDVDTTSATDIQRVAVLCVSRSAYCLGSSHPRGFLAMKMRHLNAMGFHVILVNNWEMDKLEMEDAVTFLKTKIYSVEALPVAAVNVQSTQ
inactive: [1] 0.014 | [2] -0.065 | [3] 0.016 | [4] 0.056 | [5] 0.036 | [6] -0.016 | [7] -0.004 | [8] 0.021 | [9] -0.033 | [10] 0.021 | [11] -0.028 | [12] -0.001 | [13] -0.032 | [14] -0.067 | [15] 0.026 | [16] -0.049 | [17] -0.013 | [18] 0.028 | [19] -0.028 | [20] 0.05

GCDH (UniProt Q92947)
Sequence of UniProt Q92947 (Q92947 whole entry, looked up): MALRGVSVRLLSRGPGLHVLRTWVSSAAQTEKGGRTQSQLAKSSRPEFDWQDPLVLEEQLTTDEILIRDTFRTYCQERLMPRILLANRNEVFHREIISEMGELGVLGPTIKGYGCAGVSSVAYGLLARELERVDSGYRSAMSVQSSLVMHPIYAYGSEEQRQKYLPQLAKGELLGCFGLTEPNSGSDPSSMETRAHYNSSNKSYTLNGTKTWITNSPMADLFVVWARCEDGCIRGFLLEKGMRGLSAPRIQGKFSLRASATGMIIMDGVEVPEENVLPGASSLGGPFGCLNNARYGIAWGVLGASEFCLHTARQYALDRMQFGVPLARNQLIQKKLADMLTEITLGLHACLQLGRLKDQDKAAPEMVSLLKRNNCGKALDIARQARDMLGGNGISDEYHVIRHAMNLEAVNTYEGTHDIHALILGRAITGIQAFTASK
inactive: [1] 0.018 | [2] -0.069 | [3] -0.049 | [4] 0.004 | [5] 0.057 | [6] -0.049 | [7] 0.159 | [8] 0.049 | [9] 0.006 | [10] -0.004 | [11] 0.016 | [12] 0.012 | [13] -0.017 | [14] 0.013 | [15] 0.19 | [16] -0.005 | [17] 0.007 | [18] -0.026 | [19] 0.047 | [20] -0.004

EEF1AKNMT (UniProt Q8N6R0)
Sequence of UniProt Q8N6R0 (Q8N6R0 whole entry, looked up): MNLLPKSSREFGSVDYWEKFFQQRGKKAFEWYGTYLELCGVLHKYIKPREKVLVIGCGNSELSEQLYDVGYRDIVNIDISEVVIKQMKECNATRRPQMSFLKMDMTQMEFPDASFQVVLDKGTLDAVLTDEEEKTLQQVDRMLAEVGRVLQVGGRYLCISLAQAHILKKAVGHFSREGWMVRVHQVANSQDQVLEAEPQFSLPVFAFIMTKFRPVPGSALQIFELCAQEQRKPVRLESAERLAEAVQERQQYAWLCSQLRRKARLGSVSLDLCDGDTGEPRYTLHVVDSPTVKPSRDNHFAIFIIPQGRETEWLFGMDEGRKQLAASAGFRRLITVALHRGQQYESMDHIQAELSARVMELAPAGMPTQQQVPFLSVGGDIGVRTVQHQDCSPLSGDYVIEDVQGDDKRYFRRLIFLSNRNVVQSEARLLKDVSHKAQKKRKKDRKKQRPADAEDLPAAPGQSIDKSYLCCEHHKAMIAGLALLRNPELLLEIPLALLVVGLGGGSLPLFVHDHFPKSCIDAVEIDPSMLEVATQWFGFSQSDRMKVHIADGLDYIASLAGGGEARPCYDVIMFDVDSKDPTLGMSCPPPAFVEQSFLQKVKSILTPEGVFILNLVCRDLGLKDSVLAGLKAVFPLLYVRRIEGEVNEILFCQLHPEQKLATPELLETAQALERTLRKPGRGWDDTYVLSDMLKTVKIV
inactive: [1] 0.009 | [2] -0.102 | [3] 0.051 | [4] -0.012 | [5] -0.015 | [6] 0.005 | [7] 0.076 | [8] -0.02 | [9] 0.027 | [10] -0.031 | [11] -0.006 | [12] -0.046 | [13] -0.123 | [14] 0.017 | [15] 0.03 | [16] -0.133 | [17] -0.029 | [18] 0.074 | [19] -0.014 | [20] -0.024

ELAVL1 isoform 2 (UniProt Q15717)
Sequence of UniProt Q15717 (Q15717 whole entry, looked up): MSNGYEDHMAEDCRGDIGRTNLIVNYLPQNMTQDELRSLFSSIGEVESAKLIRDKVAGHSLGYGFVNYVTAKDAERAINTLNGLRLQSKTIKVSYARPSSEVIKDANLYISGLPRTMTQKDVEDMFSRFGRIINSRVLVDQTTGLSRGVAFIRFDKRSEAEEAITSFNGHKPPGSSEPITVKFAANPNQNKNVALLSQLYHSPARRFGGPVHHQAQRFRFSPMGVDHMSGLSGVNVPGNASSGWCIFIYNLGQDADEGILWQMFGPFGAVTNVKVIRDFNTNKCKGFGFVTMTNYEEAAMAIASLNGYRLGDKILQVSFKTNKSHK
inactive: [1] 0.013 | [2] -0.187 | [3] 0.05 | [4] -0.005 | [5] -0.011 | [6] 0.018 | [7] 0.166 | [8] 0.019 | [9] -0.002 | [10] 0.048 | [11] 0.031 | [12] -0.002 | [13] -0.037 | [14] 0.055 | [15] 0.001 | [16] -0.067 | [17] -0.047 | [18] 0.007 | [19] -0.004 | [20] -0.026

FIGNL1 (UniProt Q6PIW4)
Sequence of UniProt Q6PIW4 (Q6PIW4 whole entry, looked up): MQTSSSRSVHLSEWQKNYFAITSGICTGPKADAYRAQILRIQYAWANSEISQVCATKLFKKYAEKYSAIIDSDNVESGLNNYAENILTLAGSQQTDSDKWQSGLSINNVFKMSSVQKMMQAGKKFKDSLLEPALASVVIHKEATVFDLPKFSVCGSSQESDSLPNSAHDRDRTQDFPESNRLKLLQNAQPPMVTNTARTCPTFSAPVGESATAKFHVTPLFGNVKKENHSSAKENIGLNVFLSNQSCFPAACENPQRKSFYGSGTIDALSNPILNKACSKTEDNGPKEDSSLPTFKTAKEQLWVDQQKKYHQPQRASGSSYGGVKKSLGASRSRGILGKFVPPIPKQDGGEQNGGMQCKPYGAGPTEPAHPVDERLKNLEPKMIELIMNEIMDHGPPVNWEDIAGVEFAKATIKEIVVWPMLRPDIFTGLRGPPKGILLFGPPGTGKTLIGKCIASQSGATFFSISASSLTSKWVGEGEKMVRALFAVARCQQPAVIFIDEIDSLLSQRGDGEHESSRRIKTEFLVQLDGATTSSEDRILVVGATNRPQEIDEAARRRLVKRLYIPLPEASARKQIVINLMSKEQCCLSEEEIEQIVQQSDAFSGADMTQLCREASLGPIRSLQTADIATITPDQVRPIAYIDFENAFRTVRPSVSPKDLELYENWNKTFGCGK
inactive: [1] -0.018 | [2] -0.189 | [3] 0.014 | [4] 0.05 | [5] -0.018 | [6] 0.041 | [7] 0.069 | [8] -0.003 | [9] 0.005 | [10] 0.01 | [11] 0 | [12] -0.03 | [13] -0.078 | [14] -0.035 | [15] 0.002 | [16] -0.071 | [17] 0.003 | [18] -0.018 | [19] -0.024 | [20] 0.007

EXOC2 (UniProt Q96KP1)
Sequence of UniProt Q96KP1 (Q96KP1 whole entry, looked up): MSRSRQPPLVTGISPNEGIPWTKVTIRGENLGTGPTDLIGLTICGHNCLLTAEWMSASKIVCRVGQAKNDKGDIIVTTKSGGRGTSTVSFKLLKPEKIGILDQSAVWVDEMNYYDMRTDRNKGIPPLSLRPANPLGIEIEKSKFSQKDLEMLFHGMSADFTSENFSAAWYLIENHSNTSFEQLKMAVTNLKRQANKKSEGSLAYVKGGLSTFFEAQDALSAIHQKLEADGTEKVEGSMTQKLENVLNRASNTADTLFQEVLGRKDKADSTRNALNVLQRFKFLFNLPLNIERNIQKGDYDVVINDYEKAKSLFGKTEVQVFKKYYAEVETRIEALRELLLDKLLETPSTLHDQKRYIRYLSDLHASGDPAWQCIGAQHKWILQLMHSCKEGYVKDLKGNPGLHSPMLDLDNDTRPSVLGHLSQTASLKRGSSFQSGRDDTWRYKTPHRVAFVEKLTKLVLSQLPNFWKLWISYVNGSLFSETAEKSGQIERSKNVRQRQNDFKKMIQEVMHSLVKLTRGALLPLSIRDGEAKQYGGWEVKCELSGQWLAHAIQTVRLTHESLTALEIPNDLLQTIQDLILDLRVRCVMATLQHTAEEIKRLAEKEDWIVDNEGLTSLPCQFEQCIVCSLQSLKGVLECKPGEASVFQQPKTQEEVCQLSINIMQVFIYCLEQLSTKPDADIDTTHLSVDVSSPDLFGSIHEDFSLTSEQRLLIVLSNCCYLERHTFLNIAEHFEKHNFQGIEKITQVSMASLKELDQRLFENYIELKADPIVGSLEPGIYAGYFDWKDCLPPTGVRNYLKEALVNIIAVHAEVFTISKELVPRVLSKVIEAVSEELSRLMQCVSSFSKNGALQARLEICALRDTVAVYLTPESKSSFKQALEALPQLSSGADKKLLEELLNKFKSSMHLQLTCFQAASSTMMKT
inactive: [1] 0.025 | [2] -0.107 | [3] -0.012 | [4] 0.046 | [5] -0.048 | [6] 0.031 | [7] 0.027 | [8] 0 | [9] 0.007 | [10] 0.005 | [11] -0.016 | [12] -0.011 | [13] -0.099 | [14] 0.017 | [15] -0.032 | [16] -0.185 | [17] 0.001 | [18] 0.042 | [19] -0.056 | [20] 0.059

FARSA (UniProt Q9Y285)
Sequence of UniProt Q9Y285 (Q9Y285 whole entry, looked up): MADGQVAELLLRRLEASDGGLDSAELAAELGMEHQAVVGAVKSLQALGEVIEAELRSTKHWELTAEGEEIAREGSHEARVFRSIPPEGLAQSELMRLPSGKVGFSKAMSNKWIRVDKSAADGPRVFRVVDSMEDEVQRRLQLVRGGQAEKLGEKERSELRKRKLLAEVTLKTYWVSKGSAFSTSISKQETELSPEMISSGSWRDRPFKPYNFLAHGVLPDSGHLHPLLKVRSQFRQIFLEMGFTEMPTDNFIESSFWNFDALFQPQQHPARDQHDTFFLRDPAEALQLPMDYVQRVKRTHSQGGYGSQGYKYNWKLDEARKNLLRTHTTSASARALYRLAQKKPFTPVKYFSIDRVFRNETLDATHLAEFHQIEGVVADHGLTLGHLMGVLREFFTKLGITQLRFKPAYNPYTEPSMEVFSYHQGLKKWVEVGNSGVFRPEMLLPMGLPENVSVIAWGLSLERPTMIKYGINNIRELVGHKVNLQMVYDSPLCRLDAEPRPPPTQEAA
inactive: [1] -0.003 | [2] -0.105 | [3] 0.007 | [4] 0.045 | [5] 0.019 | [6] -0.02 | [7] 0.098 | [8] 0.01 | [9] 0.017 | [10] -0.014 | [11] -0.028 | [12] 0.012 | [13] -0.05 | [14] -0.003 | [15] 0.056 | [16] 0.039 | [17] -0.063 | [18] 0 | [19] -0.075 | [20] -0.047

EFCAB14 (UniProt O75071)
Sequence of UniProt O75071 (O75071 whole entry, looked up): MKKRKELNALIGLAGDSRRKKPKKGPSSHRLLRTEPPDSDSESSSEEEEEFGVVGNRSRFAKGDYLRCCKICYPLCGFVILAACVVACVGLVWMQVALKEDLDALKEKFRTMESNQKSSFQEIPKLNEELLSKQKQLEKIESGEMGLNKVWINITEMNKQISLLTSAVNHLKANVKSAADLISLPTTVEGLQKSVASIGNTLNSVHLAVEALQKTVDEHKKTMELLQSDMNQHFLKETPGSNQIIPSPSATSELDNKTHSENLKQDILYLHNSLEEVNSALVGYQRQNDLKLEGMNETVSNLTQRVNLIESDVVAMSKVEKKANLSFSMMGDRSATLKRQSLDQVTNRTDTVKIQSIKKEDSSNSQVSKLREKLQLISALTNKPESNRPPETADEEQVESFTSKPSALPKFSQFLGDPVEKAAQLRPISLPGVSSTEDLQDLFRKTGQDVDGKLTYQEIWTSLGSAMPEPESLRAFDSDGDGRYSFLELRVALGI
inactive: [1] -0.056 | [2] 0.077 | [3] 0.01 | [4] -0.007 | [5] -0.058 | [6] 0.038 | [7] -0.086 | [8] 0.063 | [9] 0.012 | [10] -0.131 | [11] -0.051 | [12] -0.058 | [13] 0.006 | [14] 0.037 | [15] 0.022 | [16] 0.064 | [17] 0.086 | [18] 0.011 | [19] -0.002 | [20] -0.084
